# Source: PubChem BioAssay (Tox21)
# Results filed as inconclusive are left out. A number with no mark means an inactive call. Calls come from the whole dose curve.
# Experiment: p53 small molecule agonists, cell-based qHTS assay: qHTS cell viability counter screen (AID 1963581); note: nearly all actives have a fitted effect of over 45% in size
# Conditions: p53RE-bla HCT-116 viability, ATP luminescence, 16 h; series mostly up to 66 µM; activity change, negative = cytotoxicity: at the top concentration
# Text: National Center for Advancing Translational Sciences [NCATS]
# Division of Preclinical Innovation [DPI]
# U.S. Environmental Protection Agency [EPA]
# National Institutes of Environmental Health Sciences [NIEHS]
# National Toxicology Program [NTP]
# U.S. Food and Drug Administration [FDA]
# p53, a tumor suppressor protein, is activated following cellular insult, including DNA damage and other cellular stresses. The activation of p53 regulates cell fate by inducing DNA repair, cell cycle arrest, apoptosis, or cellular senescence. The activation of p53, therefore, is a good indicator of DNA damage and other cellular stresses. The CellSensor p53RE-bla HCT-116 cell line (Invitrogen) contains a stably integrated beta-lactamase reporter gene under control of the p53 response elements. The activation of the reporter gene under culture conditions can be detected by fluorescence intensity. This cell line was used to screen the Tox21 compound library in a 1536-well plate format and to identify agonists that activate the p53 signaling pathway. The cytotoxicity of the Tox21 compound library against the p53 RE-bla HCT-116 cell line was tested in parallel by measuring the intra cellular ATP content in the same wells.
# Tox21 Assay Protocol Summary:
# The p53RE-bla cells were dispensed at 4,000 cells/5 ul/well in 1536-well black wall/clear bottom plates using a Multidrop dispenser. After the assay plates were incubated at a 37 C/5% CO2 incubator for 5 hours, 23 nL of compounds dissolved in DMSO, positive controls or DMSO only was transferred to the assay plate by a pin tool. The plates were incubated at 37 C for 16 hours. After 1 uL of LiveBLAzerTM B/G FRET substrate was added using a Flying Reagent Dispenser, the plates were incubated at room temperature for 2 hours, and fluorescence intensity was measured by an Envision plate reader. For cell viability readout that measures cytotoxicity, 4 ul/well of CellTiter-Glo reagent was added into the assay plates using a Flying Reagent Dispenser. After 30 min incubation at room temperature, the luminescence intensity in the plates was measured using a ViewLux plate reader.
# % is set by controls: 0 for no effect and ±100 for the full control effect.
row,Structure (SMILES),"activity change, negative = cytotoxicity"
1,CN1C(=O)[C@@H](NC(=O)c2cc3ccccc3[nH]2)N=C(c2ccccc2)c2ccccc21,-3.04% [at 30.3 µM]
2,CCOC(=O)c1cn2nc(OP(=S)(OCC)OCC)cc2nc1C,-1.8%
3,OC(c1ccc(F)cc1)(c1cncnc1)c1ccccc1Cl (stereo not given),2.52%
4,CC(c1ccccc1)(c1ccc(O)cc1)c1ccc(O)cc1,-4.59%
5,CCOP(O)OCC,-3.89%
6,CSC(C)(C)/C=N/O,-1.47%
7,CC1=NNC(=O)N(/N=C/c2cccnc2)C1,-3.54%
8,CCOC(=O)C1(c2ccccc2)CCN(CCc2ccc(N)cc2)CC1,-13.7% [at 30.3 µM]
9,O=C(C(Cl)(Cl)Cl)C(Cl)(Cl)Cl,-5.02%
10,CC(C)CC(N(C)C)C1(c2ccc(Cl)cc2)CCC1 (stereo not given),-14.5% [at 30.3 µM]
11,CCN1CCCC1CNC(=O)C(O)(c1ccccc1)c1ccccc1 (stereo not given),-0.532% [at 30.3 µM]
12,CNC(=O)Oc1ccccc1C(C)C,5.46%
13,ClCCCCl,-12%
14,CCOC(=O)NC(C)(C)Cc1ccc(Cl)cc1,19.4% [at 30.3 µM]
15,CCC(C)(C)c1cc(-n2nc3ccccc3n2)c(O)c(C(C)(C)CC)c1,-7.63%
16,C=CCC1([C@H](C)CCC)C(=O)NC(=O)NC1=O,0.599%
17,CCCCC(CC)COP(=O)(Oc1ccccc1)Oc1ccccc1 (stereo not given),-3.46%
18,O=C(Cl)c1ccc(Cl)cc1,-5.59%
19,N#CSCc1ccccc1,22.3%
20,O=C1C(Cl)C(CCl)CN1c1cccc(C(F)(F)F)c1 (stereo not given),8.4%

row,Structure (SMILES),"activity change, negative = cytotoxicity"
1,O=C(O)[C@H](O)[C@@H](O)C(=O)O,6.62%
2,CC1N=C(N)OC1c1ccccc1 (stereo not given),5.72%
3,O=C(N[C@@H]1N=C(c2ccccc2F)c2cccc3c2N(CC3)C1=O)c1cc2ccccc2[nH]1,11.6% [at 30.3 µM]
4,O=C1CC[C@@]2(O)[C@H]3Cc4ccc(O)c5c4[C@@]2(CCN3CC2CC2)[C@H]1O5,-6.02% [at 30.3 µM]
5,ClCCCCCCCl,-1.8%
6,COc1ccc(C=O)cc1O,-2.77%
7,O=[N+]([O-])c1ccc(Oc2ccc(C(F)(F)F)cc2[N+](=O)[O-])cc1,7.94%
8,C=C(Cl)CSC(=S)N(CC)CC,4.6%
9,CN1C(=S)CN=C(c2ccccc2)c2cc(Cl)ccc21,23.1% [at 30.3 µM]
10,Oc1cc(Cl)cc(Cl)c1,-10.8%
11,CC(C)NCC(O)c1ccc(N)c(C#N)c1 (stereo not given),1.05% [at 30.3 µM]
12,O=c1[nH]c(Cl)c(Cl)cc1Cl,7.31%
13,CC(C)(C)NC[C@H](O)c1ccc(O)cc1Cl,-0.121% [at 30.3 µM]
14,COP(N)(=S)Oc1ccccc1C(=O)OC(C)C (stereo not given),0.231%
15,c1ccc(OCC2CO2)cc1 (stereo not given),4.63%
16,COC1=CC(=O)O[C@@H](CCc2ccccc2)C1,0%
17,O=NN1CCNCC1,-0.959%
18,CCCCCCCCBr,-5.69%
19,CCC1(C2=NCCN2)Cc2ccccc2O1 (stereo not given),0.454% [at 30.3 µM]
20,BrCCCCBr,-0.71%
